# Results filed as inconclusive are left out. Entries that show only a call come without a potency. Active and inactive are the calls of the source. Calls come from the whole dose curve; as a rule, active = well fitted curve in the direction sought with a large enough effect; inconclusive = small, poorly fitted or top-dose-only effect, or another doubt; inactive = no such curve, though single readings can be large; an effect the other way counts as inactive or inconclusive.
# System: not listed separately
# Test: HTS Assay for Allosteric Antagonists of the Human D2 Dopamine Receptor: Hit Validation in HTRF (AID 624455);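 note: stable D1 dopamine receptor cell line scored for blocking the D1 response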
# Conditions: Cells stably expressing D1 dopamine receptor, inhibition mode; series mostly up to 46.1 µM
# Summary of the method: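 Hits were examined in an HTRF assay using cells stably expressing the D1 dopamine receptor, scoring inhibition of the D1-mediated response. The preceding primary screen tracked calcium flux after an EC80 dopamine addition in force-coupled, inducible Hek293 Trex D2 cells.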
# Potency is the fitted concentration of half-maximal effect.
row,Compound,Potency
1,C/C(O)=C(\C#N)C(=O)Nc1cc(Br)ccc1Br,inactive
2,N[C@@H](CCl)C(=O)O,inactive
3,c1ccc2c(c1)[I+]c1ccccc1-2,inactive
4,C[N+]1(C)CCOC(O)(c2ccc(-c3ccc(C4(O)C[N+](C)(C)CCO4)cc3)cc2)C1 (stereo not drawn),inactive
5,C[Se]C[C@H](N)C(=O)O,inactive
6,Cc1sc2ccccc2c1CC1=NCCN1,inactive
7,Oc1ccc2c3c1O[C@H]1c4oc5ccccc5c4C[C@@]4(O)C(C2)N(CC2CC2)CCC314 (stereo partly drawn),inactive
8,C[N+]1(C)CCN(c2ccccc2)CC1,inactive
9,OCc1cnc[nH]1,inactive
10,CCn1cnc2c(Nc3cccc(Cl)c3)nc(N[C@@H]3CCCC[C@@H]3N)nc21,inactive
11,CN(C(=O)Cc1ccc(Cl)c(Cl)c1)C(CN1CCCC1)c1cccc(OCC(=O)O)c1 (stereo not drawn),inactive
12,CCN1C[C@@]2(COC)C3[C@@H](OC)C4[C@@H]1C3([C@@H]1C[C@]3(O)[C@H](OC(=O)c5ccccc5)[C@@H]1[C@]4(OC(C)=O)[C@@H](O)[C@@H]3OC)[C@H](OC)C[C@H]2O,inactive
13,C=CCN1CC[C@]23c4c5ccc(O)c4O[C@H]2/C(=N/NC(=O)c2ccccc2)CC[C@@]3(O)[C@H]1C5,inactive
14,C[C@@H]1O[C@H](C[N+](C)(C)C)CS1,inactive
15,Nc1ccc(CCN2CCN(c3cccc(C(F)(F)F)c3)CC2)cc1,inactive
16,CN1CC[C@@]2(C)c3cc(O)ccc3N(C)C12 (stereo partly drawn),inactive
17,NC(N)=NOCC[C@H](N)C(=O)O,inactive

row,Compound,Potency
1,COC(=O)N1CCN(C(=O)Cc2ccc(Cl)c(Cl)c2)C(CN2CCCC2)C1 (stereo not drawn),inactive
2,CC(C)[C@@]1(NC(=O)[C@@H]2C[C@@H]3c4cccc5[nH]cc(c45)C[C@H]3N(C)C2)O[C@@]2(O)[C@@H]3CCCN3C(=O)[C@H](Cc3ccccc3)N2C1=O,0.0517 µM (active)
3,NC(C(=O)O)c1cc(=O)[nH]o1 (stereo not drawn),inactive
4,CO[C@H]1CC=C2CCN3CCC4=C(CC(=O)OC4)[C@]23C1,inactive
5,c1ccc2c(N3CCNCC3)cccc2c1,inactive
6,COc1ccc2[nH]c3c(c2c1)CCNC3,inactive
7,NC(=O)CI,inactive
8,Cc1[nH]c2ccc(O)cc2c1CCN,inactive
9,CNc1ccc2oc(C[C@H]3O[C@@]4(CC[C@H]3C)O[C@H]([C@H](C)C(=O)c3ccc[nH]3)[C@H](C)C[C@H]4C)nc2c1C(=O)O,inactive
10,CN1CCC(c2c[nH]c3ccc(O)cc23)CC1,inactive
11,C=CCN1CC[C@]23c4c5ccc(O)c4O[C@@H]2/C(=N/N=C2\CC[C@@]4(O)C6Cc7ccc(O)c8c7[C@@]4(CCN6CC=C)[C@@H]2O8)CC[C@@]3(O)C1C5,inactive
12,NC(CCCCCP(=O)(O)O)C(=O)O (stereo not drawn),inactive
13,NC(=O)COc1c(F)cc(SCCNS(=O)(=O)c2ccccc2)cc1F,inactive
14,C=CCN(C1=NCCN1)c1c(Cl)cccc1Cl,inactive
15,CC(=O)OCC1=C(C(=O)O)N2C(=O)[C@@H](NC(=O)CCC[C@@H](N)C(=O)O)[C@H]2SC1,inactive
16,CCCN(CCC)C1Cc2cc(OC)c(OC)cc2C1,inactive
17,CC(N)Cc1c[nH]c2ccc(O)cc12 (stereo not drawn),inactive

# Biological target: Arylsulfatase A (Homo sapiens) (UniProt P15289)
# Sequence (P15289 whole entry, looked up): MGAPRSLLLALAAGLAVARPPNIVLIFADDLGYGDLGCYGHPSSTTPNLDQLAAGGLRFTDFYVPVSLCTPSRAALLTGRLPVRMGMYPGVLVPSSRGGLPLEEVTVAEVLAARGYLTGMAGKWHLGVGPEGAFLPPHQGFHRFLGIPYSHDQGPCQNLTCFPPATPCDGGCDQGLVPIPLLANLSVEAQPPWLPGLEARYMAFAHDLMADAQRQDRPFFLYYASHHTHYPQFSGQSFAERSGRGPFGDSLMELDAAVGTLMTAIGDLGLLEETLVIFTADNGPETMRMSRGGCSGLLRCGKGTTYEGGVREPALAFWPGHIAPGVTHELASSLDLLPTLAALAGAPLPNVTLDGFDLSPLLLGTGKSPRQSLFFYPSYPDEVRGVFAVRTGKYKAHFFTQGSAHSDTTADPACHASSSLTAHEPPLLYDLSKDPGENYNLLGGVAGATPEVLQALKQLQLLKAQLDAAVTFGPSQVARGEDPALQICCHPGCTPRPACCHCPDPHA
# Test: qHTS screen for enhancers of Arylsulfatase A (ASA1): LOPAC Validation Assay (AID 720538)
# Conditions: ASA enzyme activity, LOPAC qHTS enhancer assay; series mostly up to 57.5 µM
# Summary of the method: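 Enhancer assay in patient-derived MLD fibroblasts carrying ASA-I179S: 48 h compound exposure at 37 C, then 14 h room-temperature pNCS turnover (0.5 mM final) in lysis buffer. Read by fluorescence at 525/598 nm after NaOH stop.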
row,Compound,Potency
1,C/C(O)=C(\C#N)C(=O)Nc1cc(Br)ccc1Br,inactive
2,N[C@@H](CCl)C(=O)O,inactive
3,c1ccc2c(c1)[I+]c1ccccc1-2,inactive
4,C[N+]1(C)CCOC(O)(c2ccc(-c3ccc(C4(O)C[N+](C)(C)CCO4)cc3)cc2)C1 (stereo not drawn),inactive
5,C[Se]C[C@H](N)C(=O)O,inactive
6,Cc1sc2ccccc2c1CC1=NCCN1,inactive
7,Oc1ccc2c3c1O[C@H]1c4oc5ccccc5c4C[C@@]4(O)C(C2)N(CC2CC2)CCC314 (stereo partly drawn),inactive
8,C[N+]1(C)CCN(c2ccccc2)CC1,inactive
9,OCc1cnc[nH]1,inactive
10,CCn1cnc2c(Nc3cccc(Cl)c3)nc(N[C@@H]3CCCC[C@@H]3N)nc21,inactive
11,CN(C(=O)Cc1ccc(Cl)c(Cl)c1)C(CN1CCCC1)c1cccc(OCC(=O)O)c1 (stereo not drawn),inactive
12,CCN1C[C@@]2(COC)C3[C@@H](OC)C4[C@@H]1C3([C@@H]1C[C@]3(O)[C@H](OC(=O)c5ccccc5)[C@@H]1[C@]4(OC(C)=O)[C@@H](O)[C@@H]3OC)[C@H](OC)C[C@H]2O,inactive
13,C=CCN1CC[C@]23c4c5ccc(O)c4O[C@H]2/C(=N/NC(=O)c2ccccc2)CC[C@@]3(O)[C@H]1C5,inactive
14,C[C@@H]1O[C@H](C[N+](C)(C)C)CS1,inactive
15,Nc1ccc(CCN2CCN(c3cccc(C(F)(F)F)c3)CC2)cc1,inactive
16,CN1CC[C@@]2(C)c3cc(O)ccc3N(C)C12 (stereo partly drawn),inactive
17,NC(N)=NOCC[C@H](N)C(=O)O,inactive

row,Compound,Potency
1,COC(=O)N1CCN(C(=O)Cc2ccc(Cl)c(Cl)c2)C(CN2CCCC2)C1 (stereo not drawn),inactive
2,CC(C)[C@@]1(NC(=O)[C@@H]2C[C@@H]3c4cccc5[nH]cc(c45)C[C@H]3N(C)C2)O[C@@]2(O)[C@@H]3CCCN3C(=O)[C@H](Cc3ccccc3)N2C1=O,inactive
3,NC(C(=O)O)c1cc(=O)[nH]o1 (stereo not drawn),inactive
4,CO[C@H]1CC=C2CCN3CCC4=C(CC(=O)OC4)[C@]23C1,inactive
5,c1ccc2c(N3CCNCC3)cccc2c1,inactive
6,COc1ccc2[nH]c3c(c2c1)CCNC3,inactive
7,NC(=O)CI,inactive
8,Cc1[nH]c2ccc(O)cc2c1CCN,inactive
9,CNc1ccc2oc(C[C@H]3O[C@@]4(CC[C@H]3C)O[C@H]([C@H](C)C(=O)c3ccc[nH]3)[C@H](C)C[C@H]4C)nc2c1C(=O)O,inactive
10,CN1CCC(c2c[nH]c3ccc(O)cc23)CC1,inactive
11,C=CCN1CC[C@]23c4c5ccc(O)c4O[C@@H]2/C(=N/N=C2\CC[C@@]4(O)C6Cc7ccc(O)c8c7[C@@]4(CCN6CC=C)[C@@H]2O8)CC[C@@]3(O)C1C5,inactive
12,NC(CCCCCP(=O)(O)O)C(=O)O (stereo not drawn),inactive
13,NC(=O)COc1c(F)cc(SCCNS(=O)(=O)c2ccccc2)cc1F,inactive
14,C=CCN(C1=NCCN1)c1c(Cl)cccc1Cl,inactive
15,CC(=O)OCC1=C(C(=O)O)N2C(=O)[C@@H](NC(=O)CCC[C@@H](N)C(=O)O)[C@H]2SC1,inactive
16,CCCN(CCC)C1Cc2cc(OC)c(OC)cc2C1,inactive
17,CC(N)Cc1c[nH]c2ccc(O)cc12 (stereo not drawn),9.53 µM (active)
